Laboratory results reported in PubChem BioAssay (EPA / NIEHS).
Where “and” joins values, the source holds several entries; their conditions need not be identical. Equal entries are not always repeated. Some compounds were tested as several samples or in several runs, with calls that do not always agree. Calls of active or inactive are those of the source. How the source made its calls: active means hit-call score of the fitted dose curve at least 0.9, where 1 is the maximum; inactive means score below 0.9.

Assays:
[1] = read-out: Tissue plasminogen activator (tPA), PLAT (gene 5327); experiment: BSK_BE3C_tPA: BioMAP Diversity Plus: BE3C Assay for Tissue plasminogen activator (tPA) Biomarker Activity (AID 2283041); details: primary human bronchial epithelial cells; actives raise or lower the signal
Procedure, shortened: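 Gain- or loss-of-signal in tPA, measured by ELISA, derived by bidirectional fitting against DMSO. Cells: human primary bronchial epithelial; read at 24 h after chemical dosing.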

[2] = read-out: Interleukin-8 (IL8), CXCL8 (gene 3576); experiment: BSK_CASM3C_IL8: BioMAP Diversity Plus: CASM3C Assay for Interleukin-8 (IL8) Biomarker Activity (AID 2283042); details: primary human coronary artery smooth muscle cells; actives raise or lower the signal;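 further: IL-8 protein level quantified by ELISA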
[3] = read-out: Human Leukocyte Antigen - DR isotype (HLADR), HLA-DRA (gene 3122); experiment: BSK_CASM3C_HLADR: BioMAP Diversity Plus: CASM3C Assay for Human Leukocyte Antigen - DR isotype (HLADR) Biomarker Activity (AID 2283043); details: primary human coronary artery smooth muscle cells; actives raise or lower the signal;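 further: cell-surface HLA-DR protein level quantified by ELISA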
[4] = read-out: Macrophage colony-stimulating factor (MCSF), CSF1 (gene 1435); experiment: BSK_CASM3C_MCSF: BioMAP Diversity Plus: CASM3C Assay for Macrophage colony-stimulating factor (MCSF) Biomarker Activity (AID 2283044); details: primary human coronary artery smooth muscle cells; actives raise or lower the signal;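 further: M-CSF protein amount quantified by ELISA after 24 h exposure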
[5] = read-out: Low-density lipoprotein receptor (LDLR), LDLR (gene 3949); experiment: BSK_CASM3C_LDLR: BioMAP Diversity Plus: CASM3C Assay for Low-density lipoprotein receptor (LDLR) Biomarker Activity (AID 2283045); details: primary human coronary artery smooth muscle cells; actives raise or lower the signal;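 further: LDLR protein level on the cell surface quantified by ELISA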
[6] = read-out: Monocyte Chemoattractant Protein-1 (MCP1), CCL2 (gene 6347); experiment: BSK_CASM3C_MCP1: BioMAP Diversity Plus: CASM3C Assay for Monocyte Chemoattractant Protein-1 (MCP1) Biomarker Activity (AID 2283046); details: primary human coronary artery smooth muscle cells; actives raise or lower the signal;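 further: MCP-1 level quantified by ELISA 24 h after dosing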
[7] = BSK_CASM3C_Proliferation: Cell Proliferation Assessment in the BioMAP Diversity Plus: CASM3C Assay (AID 2283047); details: primary human coronary artery smooth muscle cells;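 further: sulforhodamine B total protein stain as relative cell number at 560 nm; sub-confluent cells exposed 48 h before staining; fitted both ways against DMSO so gain or loss of cell number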
[8] = read-out: Monokine induced gamma interferon (MIG), CXCL9 (gene 4283); experiment: BSK_CASM3C_MIG: BioMAP Diversity Plus: CASM3C Assay for Monokine induced gamma interferon (MIG) Biomarker Activity (AID 2283048); details: primary human coronary artery smooth muscle cells; actives raise or lower the signal;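 further: MIG protein level measured by ELISA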
[9] = read-out: serum amyloid A (SAA), SAA1 (gene 6288); experiment: BSK_CASM3C_SAA: BioMAP Diversity Plus: CASM3C Assay for serum amyloid A (SAA) Biomarker Activity (AID 2283049); details: primary human coronary artery smooth muscle cells; actives raise or lower the signal;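 further: SAA protein level quantified by ELISA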
[10] = BSK_CASM3C_SRB: Viability Assessment in the BioMAP Diversity Plus: CASM3C Assay (AID 2283050); details: primary human coronary artery smooth muscle cells;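 further: total protein by SRB staining as cytotoxicity measure in parallel cultures; cells exposed to compound for 24 h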
[11] = read-out: Thrombomodulin, THBD (gene 7056); experiment: BSK_CASM3C_Thrombomodulin: BioMAP Diversity Plus: CASM3C Assay for Thrombomodulin Biomarker Activity (AID 2283051); details: primary human coronary artery smooth muscle cells; actives raise or lower the signal;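 further: thrombomodulin protein level measured by ELISA 24 h after dosing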
[12] = read-out: Tissue Factor, F3 (gene 2152); experiment: BSK_CASM3C_TissueFactor: BioMAP Diversity Plus: CASM3C Assay for Tissue Factor Biomarker Activity (AID 2283052); details: primary human coronary artery smooth muscle cells; actives raise or lower the signal;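 further: cell surface tissue factor protein level read by ELISA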
[13] = read-out: Interferon-gamma inducible Protein 10 (IP10), CXCL10 (gene 3627); experiment: BSK_hDFCGF_IP10: BioMAP Diversity Plus: hDFCGF Assay for Interferon-gamma inducible Protein 10 (IP10) Biomarker Activity (AID 2283053); details: primary human foreskin fibroblasts; actives raise or lower the signal
Procedure, shortened: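 Cells: human dermal foreskin fibroblasts. Exposure: 24 h post-dosing. Detection: IP-10 ELISA, with values expressed against DMSO controls and fitted in both directions.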

[14] = read-out: Urokinase-type plasminogen activator receptor (uPAR), PLAUR (gene 5329); experiment: BSK_CASM3C_uPAR: BioMAP Diversity Plus: CASM3C Assay for Urokinase-type plasminogen activator receptor (uPAR) Biomarker Activity (AID 2283054); details: primary human coronary artery smooth muscle cells; actives raise or lower the signal;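 further: cell-surface uPAR protein level quantified by ELISA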
[15] = read-out: Vascular cell adhesion molecule 1 (VCAM1), VCAM1 (gene 7412); experiment: BSK_CASM3C_VCAM1: BioMAP Diversity Plus: CASM3C Assay for Vascular cell adhesion molecule 1 (VCAM1) Biomarker Activity (AID 2283055); details: primary human coronary artery smooth muscle cells; actives raise or lower the signal;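 further: VCAM-1 protein level quantified by ELISA on the cells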
[16] = read-out: Collagen III, COL3A1 (gene 1281); experiment: BSK_hDFCGF_CollagenIII: BioMAP Diversity Plus: hDFCGF Assay for Collagen III Biomarker Activity (AID 2283056); details: primary human foreskin fibroblasts; actives raise or lower the signal
Procedure, shortened: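 ELISA read-out of collagen III from human skin fibroblast cultures sampled 24 h post-dosing. Values were derived by bidirectional fitting relative to the DMSO vehicle control.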

[17] = read-out: Epidermal growth factor receptor (EGFR), EGFR (gene 1956); experiment: BSK_hDFCGF_EGFR: BioMAP Diversity Plus: hDFCGF Assay for Epidermal growth factor receptor (EGFR) Biomarker Activity (AID 2283057); details: primary human foreskin fibroblasts; actives raise or lower the signal
Procedure, shortened: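 Dosing human primary skin fibroblasts, then measuring surface EGFR by ELISA at 24 h, gives the endpoint; gains and losses relative to DMSO were fitted in both directions.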

[18] = read-out: Interleukin-8 (IL8), CXCL8 (gene 3576); experiment: BSK_hDFCGF_IL8: BioMAP Diversity Plus: hDFCGF Assay for Interleukin-8 (IL8) Biomarker Activity (AID 2283058); details: primary human foreskin fibroblasts; actives raise or lower the signal
Procedure, shortened: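 Cells used are human skin primary fibroblasts. Chemical is added, cultures run 24 h, then IL-8 is quantified by ELISA, and gain or loss versus DMSO control is fitted in both directions.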

[19] = BSK_hDFCGF_Proliferation: Cell Proliferation Assessment in the BioMAP Diversity Plus: hDFCGF Assay (AID 2283059); details: primary human foreskin fibroblasts;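 further: curves fitted for both rise and fall of signal versus DMSO baseline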
Procedure, shortened: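 Total protein read at 560 nm after 0.1% SRB staining of TCA-fixed human skin fibroblasts, […]. Activity is fitted in both directions relative to DMSO as baseline.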

[20] = read-out: Macrophage colony-stimulating factor (MCSF), CSF1 (gene 1435); experiment: BSK_hDFCGF_MCSF: BioMAP Diversity Plus: hDFCGF Assay for Macrophage colony-stimulating factor (MCSF) Biomarker Activity (AID 2283060); details: primary human foreskin fibroblasts; actives raise or lower the signal
Procedure, shortened: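 Primary human foreskin fibroblasts dosed with chemical; 24 h later, M-CSF quantified by ELISA; curves fitted in both directions vs DMSO negative control.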

Measured: AC50

Cc1cccc(C)c1N
not listed: [20]
inactive: all other assays above

CCNc1nc(NC(C)C)nc(SC)n1
active: [13] 30.4 µM
not listed: [20]
inactive: all other assays above

ClC(Cl)=C(c1ccc(Cl)cc1)c1ccc(Cl)cc1
active: [3] 20 µM | [4] 20 µM | [7] 29.1 µM | [11] 20 µM | [13] 26.4 µM | [16] 24.5 µM | [18] 30 µM | [19] 5.36 µM
not listed: [20]
inactive: all other assays above

NS(=O)(=O)C(F)(F)C(F)(F)C(F)(F)C(F)(F)C(F)(F)C(F)(F)C(F)(F)C(F)(F)F
inactive: [1] | [2] | [3] | [4] | [5] | [6] | [7] | [8] | [9] | [12] | [14] | [15] | [17]
active: [1] 45.5 µM and 37 µM | [3] 26.2 µM and 46.2 µM | [4] 31.3 µM and 49 µM | [5] 44.3 µM | [6] 30 µM | [7] 54.4 µM and 50.9 µM | [8] 39.8 µM | [9] 46.8 µM | [10] 31.8 µM and 45.5 µM and 49.3 µM | [11] 26 µM and 34.6 µM and 37.3 µM | [13] 20 µM and 9.33 µM and 8.26 µM | [14] 46.6 µM and 42.5 µM | [15] 11.4 µM and 16.7 µM | [16] 12.6 µM and 10.8 µM and 9.02 µM | [18] 37.5 µM and 22.2 µM and 34 µM | [19] 12.2 µM and 18.3 µM and 19.5 µM

CCOP(=S)(OCC)SCSC(C)(C)C
active: [4] 2.51 µM
not listed: [20]
inactive: all other assays above

Cc1ccccc1O
not listed: [20]
inactive: all other assays above

COc1ccc(O)c(C(C)(C)C)c1
active: [2] 5.43 µM | [8] 3.97 µM | [16] 3.97 µM and 8.37 µM
inactive: [1] | [2] | [3] | [4] | [5] | [6] | [7] | [8] | [9] | [10] | [11] | [12] | [13] | [14] | [15] | [16] | [17] | [18] | [19] | [20]

O=C(O)C(F)(F)C(F)(F)C(F)(F)C(F)(F)C(F)(F)C(F)(F)C(F)(F)C(F)(F)C(F)(F)F
inactive: [2] | [3] | [4] | [5] | [6] | [7] | [8] | [9] | [10] | [11] | [12] | [14] | [15] | [17]
active: [1] 14.9 µM and 14.1 µM and 14.5 µM | [13] 28.5 µM and 29.1 µM and 32.8 µM | [15] 41.3 µM and 30 µM | [16] 29.7 µM and 30 µM | [17] 7.6 µM | [18] 36.9 µM and 57.3 µM and 55.1 µM | [19] 13.5 µM and 16.5 µM and 17.1 µM

Cc1cccc([N+](=O)[O-])c1
not listed: [20]
inactive: all other assays above

Oc1c(Cl)c(Cl)c(Cl)c(Cl)c1Cl
inactive: [2] | [3] | [4] | [5] | [6] | [7] | [8] | [9] | [10] | [11] | [12] | [14] | [17] | [18]
active: [1] 2.56 µM and 7.59 µM | [2] 2.09 µM | [3] 20 µM | [7] 26.7 µM | [10] 29.6 µM | [12] 34.9 µM | [13] 10.2 µM and 13.1 µM | [14] 20 µM | [15] 20 µM | [16] 2.34 µM and 2.57 µM | [19] 3.11 µM and 8.24 µM
